Outcome and AC50 data for 40 compounds are collected here from PubChem BioAssay (EPA / NIEHS).

Structures are written as SMILES. Calls of active or inactive are those of the source. The calls were made as follows: active = hit-call score of the fitted dose curve at least 0.9, where 1 is the maximum; inactive = score below 0.9.

As usually defined, the AC50 is the concentration giving half of the maximal activity seen.

Sequence of Signal transducer and activator of transcription 3 (Homo sapiens) (P40763 whole entry, looked up): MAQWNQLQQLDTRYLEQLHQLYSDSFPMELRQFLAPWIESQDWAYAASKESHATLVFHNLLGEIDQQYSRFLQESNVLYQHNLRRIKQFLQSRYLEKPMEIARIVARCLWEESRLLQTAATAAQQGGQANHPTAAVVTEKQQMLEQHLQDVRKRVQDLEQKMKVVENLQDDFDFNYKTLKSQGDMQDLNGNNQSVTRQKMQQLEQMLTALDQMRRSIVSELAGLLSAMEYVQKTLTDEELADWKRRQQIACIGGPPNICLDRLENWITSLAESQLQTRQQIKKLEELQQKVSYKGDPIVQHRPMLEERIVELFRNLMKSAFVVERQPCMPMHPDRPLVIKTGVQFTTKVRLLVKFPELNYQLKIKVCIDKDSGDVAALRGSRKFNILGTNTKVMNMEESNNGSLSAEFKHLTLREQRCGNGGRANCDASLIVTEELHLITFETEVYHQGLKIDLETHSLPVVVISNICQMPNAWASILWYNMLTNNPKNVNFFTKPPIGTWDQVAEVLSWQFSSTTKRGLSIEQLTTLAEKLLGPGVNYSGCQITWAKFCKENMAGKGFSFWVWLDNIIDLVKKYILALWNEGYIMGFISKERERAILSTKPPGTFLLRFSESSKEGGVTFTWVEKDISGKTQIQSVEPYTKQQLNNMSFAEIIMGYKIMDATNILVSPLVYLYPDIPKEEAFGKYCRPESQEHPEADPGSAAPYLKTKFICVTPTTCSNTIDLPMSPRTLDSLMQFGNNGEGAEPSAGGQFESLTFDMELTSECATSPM

In this experiment the target is Signal transducer and activator of transcription 3 (Homo sapiens) (UniProt P40763). In words: ATG_STAT3_CIS: Attagene CIS-FACTORIAL HepG2 Assay for human Signal Transducer and Activator of Transcription 3 (STAT3) (AID 2282963). The settings on record: HepG2, Attagene cis-factorial STAT3 reporter transcription; actives raise or lower the signal. The procedure:
ATG_CIS is a cell-based, multiplexed-readout assay that uses HepG2, a human liver cell line, with measurements taken at 24 hours after chemical dosing in a 24-well plate.ATG_STAT3_CIS is one of 52 assay component(s) measured or calculated from the ATG_CIS assay. It is designed to make measurements of mRNA induction, a form of inducible reporter, as detected with fluorescence intensity signals by Reverse transcription polymerase chain reaction (RT-PCR) and Capillary electrophoresis technology.Data from the assay component ATG_STAT3_CIS was analyzed into 1 assay endpoint. This assay endpoint, ATG_STAT3_CIS, was analyzed with bidirectional fitting relative to DMSO as the negative control and baseline of activity. Using a type of inducible reporter, measures of mRNA for gain or loss-of-signal activity can be used to understand the reporter gene at the transcription factor-level as they relate to the gene STAT3. Furthermore, this assay endpoint can be referred to as a primary readout, because this assay has produced multiple assay endpoints where this one serves a reporter gene function. To generalize the intended target to other relatable targets, this assay endpoint is annotated to the dna binding intended target family, where the subfamily is stat protein.
Human liver HepG2 cells are transiently transfected with multiple reporter transcription units (MRTUs) in 6-well plates using FuGene 6 reagent (Roche; 3 ml FuGene/1 mg DNA). The MRTU constructs are regulated by a cis-regulating element (promoter). […] A major difference between the CIS and TRANS system is that in CIS activities of endogenous TFs are measured, whereas the TRANS assay evaluates changes in activities of exogenous, chimeric NR-Gal4 proteins. […] At the end of 24 hour incubation, total RNA was isolated using TriZol reagent (Invitrogen). The isolated RNA is then reverse-transcribed using oligo(dT) primer and Mo-MLV reverse transcriptase (Invitrogen) with DNAse I (Ambion) treatment for 30 min. The one-tenth of the produced cDNA was amplified by PCR using Taq DNA polymerase (Invitrogen) and two reporter sequence-specific primers. The PCR products were fluorescently labeled by primer extension with 6-arboxyfluorescein (6-FAM) 5'-labeled reporter sequence-specific primer (2 min at 95 C, 20 s at 68 C and 10 min at 72 C) and these products were digested with 5U of HpaI (New England Biolabs) for 2h at 37 C. The fragments were purified using Qiaquick PCR columns (Qiagen), analyzed on an ABI 3130xL genetic analyzer (Applied Biosystems) with peak positions identified by using a set of X-rhodamine (ROX)-labeled MapMarker1000 molecular weight standards (BioVentures). The raw capillary electrophoresis data was processed using Attagraph software (Attagene).
On to `Clc1ccc(Nc2nnc(Cc3ccncc3)c3ccccc23)cc1`, for which the call was inactive.

For `O=c1cc(-c2ccccc2)oc2ccc3ccccc3c12`, the compound was classed as inactive.

In the case of `NC(C(F)(F)F)C(F)(F)F`, the compound was classed as inactive.

Regarding `O=C(C=C(O)C(F)(F)F)C(F)(F)F`, the call was inactive.

On to `NCc1cccc(CN)c1`, for which the compound was classed as inactive.

In the case of `COc1cc(OC)nc(NC(=O)NS(=O)(=O)Nc2ccccc2C(=O)N(C)C)n1`, the result was inactive.

Consider `FC1(F)C=CC(F)(F)C1(F)F`, for which the result was inactive.

Turning to `CCCC=O`, the outcome was inactive.

In the case of `O=C(O)CCC(F)(F)C(F)(F)C(F)(F)C(F)(F)C(F)(F)C(F)(F)F`, the result was inactive.

For `FC(F)(F)N1C(F)(F)C(F)(F)OC(F)(F)C1(F)F`, the result was inactive.

As for `CNNCc1ccc(C(=O)NC(C)C)cc1`, the outcome was inactive.

As for `C=CC(=O)OCCC(F)(F)C(F)(F)C(F)(F)C(F)(F)C(F)(F)C(F)(F)F`, the compound was classed as inactive.

Consider `N=C(N)c1ccc(OCCCCCOc2ccc(C(=N)N)cc2)cc1`, for which the outcome was inactive.

On to `NCCN`, for which the call was inactive.

As to `COC(O)c1ccccc1` (stereo not given), the compound was classed as inactive.

In the case of `Cc1ccc(N=Nc2c(O)ccc3ccccc23)c(C)c1`, the compound was classed as inactive.

Consider `CC(C)(c1ccc(Oc2ccc(N)cc2)cc1)c1ccc(Oc2ccc(N)cc2)cc1`, for which the call was inactive.

For the compound `CN(CCO)S(=O)(=O)C(F)(F)C(F)(F)C(F)(F)C(F)(F)C(F)(F)C(F)(F)C(F)(F)C(F)(F)F`, the call was inactive.

For the compound `Cc1cc(C(C)(C)C)c(O)c(C(C)(C)C)c1`, the result was inactive.

Turning to `CCCCCCCCCCCCCCCC(=O)OC`, the compound was classed as inactive.

With `O=S(=O)(O)C(F)(F)C(F)(F)C(F)(F)C(F)(F)C(F)(F)C(F)(F)C(F)(F)C(F)(F)C(F)(F)C(F)(F)F`, the compound was classed as inactive.

With `c1cnc2c(c1)ccc1cccnc12`, the outcome was inactive.

Regarding `O=C(NO)c1ccccc1`, the outcome was inactive.

With `Cn1sccc1=O`, the compound was called inactive.

`CC(C)[C@@H]1CC[C@@H](C)C[C@H]1O`: the call was inactive.

In the case of `Cc1ccccc1C(OCCN(C)C)c1ccccc1` (stereo not given), the compound was called inactive.

Regarding `C=COC(=O)C(C)(C)CCCCCC`, the compound was classed as inactive.

For the compound `FC(F)=C(F)C(F)(F)C(F)(F)C(F)(F)C(F)F`, the call was inactive.

As for `CS(=O)(=O)c1ccc([C@@H](CC2CCCC2)C(=O)Nc2cnccn2)cc1Cl`, the result was inactive.

For `FC(F)(F)C(F)(F)C(F)(F)C(F)(F)I`, the result was inactive.

In the case of `C[C@]12CC[C@@H]3c4ccc(O)cc4CC[C@H]3[C@@H]1CC[C@@H]2OC(=O)CCC1CCCC1`, the call was inactive.

As for `O=C(O)c1cccc(C(=O)O)n1`, the outcome was inactive.

`CCC(C)c1ccccc1O` (stereo not given): the outcome was inactive.

For `Cc1cncc(C)c1`, the outcome was inactive.

In the case of `CCc1cccc(CC)c1NC(=O)C(=O)O`, the result was inactive.

As to `Cc1cc(Cc2cc(C)cc(C(C)(C)C)c2O)c(O)c(C(C)(C)C)c1`, the AC50 is 160 µM (active).

On to `CC(C)C=O`, for which the compound was called inactive.

Consider `CC1CCC(C(=O)O)CC1` (stereo not given), for which the result was inactive.

`O=P(O)(O)CCC(F)(F)C(F)(F)C(F)(F)C(F)(F)C(F)(F)C(F)(F)C(F)(F)C(F)(F)F`: the compound was called inactive.

Take `CCc1ccccc1O`: the call was inactive.
